High-throughput results: PubChem, National Center for Advancing Translational Sciences (NCATS)
Cruzain Triton = cruzain (T. cruzi) inhibition with detergent; P25779; purified cruzain, Z-FR-AMC fluorescence, 0.01% Triton; Potency, µM, most hits filed as inhibitors; actives 0.43% (n = 200,000); AID 1478; also: nearly all actives have a fitted effect of over 40% in size
Target sequence (P25779 123-467 limits assumed): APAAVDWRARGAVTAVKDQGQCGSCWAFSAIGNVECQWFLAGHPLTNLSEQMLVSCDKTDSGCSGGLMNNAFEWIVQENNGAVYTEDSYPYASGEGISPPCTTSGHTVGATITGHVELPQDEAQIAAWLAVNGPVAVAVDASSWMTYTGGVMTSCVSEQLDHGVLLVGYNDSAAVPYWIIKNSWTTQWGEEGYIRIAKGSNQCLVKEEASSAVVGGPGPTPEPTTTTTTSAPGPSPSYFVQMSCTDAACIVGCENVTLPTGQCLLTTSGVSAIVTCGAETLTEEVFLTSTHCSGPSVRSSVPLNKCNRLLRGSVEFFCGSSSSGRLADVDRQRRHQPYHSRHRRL
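Compounds were screened in titration against cruzain (1.5 nM) with 0.01% Triton X-100 to counter colloidal aggregation. Activity was the AMC fluorescence increase over 60 s after adding 2 uM Z-FR-AMC at pH 5.5.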
Cruzain noTriton = cruzain (T. cruzi) inhibition without detergent. P25779. purified cruzain, Z-FR-AMC fluorescence, no detergent. Potency, µM, most hits filed as inhibitors. actives 2.3% (n = 200,000). AID 1476; also: nearly all actives have a fitted effect of over 40% in size
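Purified cruzain at 1.5 nM, pre-incubated 15 min with compound at room temperature in 100 mM sodium acetate pH 5.5, 5 mM DTT, 0.00005% Triton X-100. Reaction started with 2 uM Z-FR-AMC; AMC fluorescence increase over 60 s gives rate.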
Giardia FBPA inh = blocks Giardia fructose-bisphosphate aldolase activity; A8B2U2; purified Giardia FBPA; Potency, µM (top dose mostly 59.6 µM), actives largely listed as inhibitors; actives 0.71% (n = 290,000); AID 2451; also: nearly all actives have a fitted effect of over 55% in size
Target sequence (A8B2U2 whole entry, looked up): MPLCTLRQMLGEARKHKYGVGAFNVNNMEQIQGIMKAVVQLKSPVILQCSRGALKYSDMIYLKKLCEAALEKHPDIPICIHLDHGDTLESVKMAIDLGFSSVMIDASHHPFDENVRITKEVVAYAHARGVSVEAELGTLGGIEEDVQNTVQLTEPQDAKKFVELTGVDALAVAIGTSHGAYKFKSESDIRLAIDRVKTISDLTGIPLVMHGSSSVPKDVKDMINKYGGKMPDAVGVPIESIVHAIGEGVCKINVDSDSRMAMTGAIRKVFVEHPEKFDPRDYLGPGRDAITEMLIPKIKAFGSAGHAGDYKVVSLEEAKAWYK
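40 nM FBPA preincubated 10 min at RT with compound (up to 57.5 uM final), then substrate plus GAPDH/TPI/NAD/arsenate coupling and diaphorase/resazurin added. Fluorescence read after 20 min at RT, 525/598 nm.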
Of the large screens only hits and unclear results are named; the others gave an inactive call; ! = not confirmed by another sample. The full list was thinned out, with hits kept by preference. Calls follow the shape of the dose curve; as a rule, active = well fitted curve in the direction sought with a large enough effect; inconclusive = small, poorly fitted or top-dose-only effect, or another doubt; inactive = no such curve, though single readings can be large; an effect the other way counts as inactive or inconclusive.

O=C(OC[C@@H]1O[C@@](O)(COC(=O)c2cccnc2)[C@H](OC(=O)c2cccnc2)[C@H]1OC(=O)c1cccnc1)c1cccnc1	none
NC(Cc1cc(I)c(Oc2ccc(O)c(I)c2)c(I)c1)C(=O)O (stereo not given)	none
N#CCCSC(=S)[C@H]1CCCC1=N	none (no result: Giardia FBPA inh)
Cc1ccccc1NC(=O)/C(C#N)=C/c1ccc(-c2ccc(Cl)c(C(=O)O)c2)o1	none (no result: Cruzain Triton, Cruzain noTriton)
CC(C)c1ccc(C2N3CCCN23)cc1 (stereo not given)	none
CC(=O)/C(=C\c1ccccc1F)C(=O)c1ccccc1	Cruzain noTriton inconclusive (no result: Giardia FBPA inh)
CCOc1ccccc1C(=O)NCc1ccc2c(c1)OCO2	none
CCOc1ccccc1C(=O)NCC(=O)OCC(=O)c1ccc2c(c1)OCCO2	Cruzain Triton 25µM, Cruzain noTriton inconclusive
COc1cccc(NC(=O)CCc2nnc3n(CC(C)C)c(=O)c4ccccc4n23)c1	none (no result: Giardia FBPA inh)
CC[C@H](C)[C@H](NC(=O)[C@H](Cc1ccc(O)cc1)NC(=O)[C@@H]1CCCN1C(=O)[C@H](CCCN=C(N)N)NC(=O)[C@H](CCCN=C(N)N)NC(=O)[C@@H]1CCCN1C(=O)[C@H](CCCCN)NC(=O)[C@H](CC(N)=O)NC(=O)[C@H](CCC(N)=O)NC(=O)[C@H](Cc1ccc(O)cc1)NC(=O)[C@H](CC(C)C)NC(=O)[C@@H]1CCC(=O)N1)C(=O)N[C@@H](CC(C)C)C(=O)O	none (no result: Cruzain Triton, Cruzain noTriton)
COc1ccc(/C=C2/C(=O)N(c3nc4ccccc4s3)N=C2CSc2ccc(Cl)cc2)cc1	Cruzain noTriton 3.2µM
Cc1nc(-c2ccc(C)c(S(=O)(=O)N3CCC(C(=O)NCc4ccc(F)cc4)CC3)c2)no1	none (no result: Giardia FBPA inh)
CC(C)CCC[C@@H](C)[C@@H]1CC[C@H]2C3=CC=C4CC(O)CC[C@]4(C)[C@H]3CC[C@@]21C (stereo not given in full)	none (no result: Cruzain Triton, Cruzain noTriton)
Cc1cc(=O)n(CCO)c(O)c1C#N	Giardia FBPA inh inconclusive
O=C(NC1CC1)c1cc2c(s1)-c1ccccc1OC2	Cruzain Triton inconclusive, Cruzain noTriton inconclusive
CC(C)(C)Nc1nc(C#N)nc(Nc2ccccc2)n1	none (no result: Cruzain Triton, Cruzain noTriton)
Cc1cccc(N2CCN(S(=O)(=O)c3nnc(NC(=O)c4ccc(Cl)cc4)s3)CC2)c1	none (no result: Giardia FBPA inh)
CC(C)=CCC/C(C)=C/CO/N=C1/C[C@@H](O)[C@@H](O)[C@@H]2[C@@H]3C(=O)N(Cc4ccccc4)C(=O)[C@H]3CC[C@@H]12	none (no result: Cruzain Triton, Cruzain noTriton)
CC(C)c1ccc(C2N3CC4([N+](=O)[O-])CN2CC([N+](=O)[O-])(C3)C4(C)C)cc1 (stereo not given)	Cruzain noTriton 10µM
COc1ccc(-c2cn3nc(N4CCCC(C(=O)NCc5ccc(Cl)cc5)C4)sc3n2)cc1 (stereo not given)	Cruzain Triton 14µM (no result: Giardia FBPA inh)
Cc1csc2nc(COC(=O)c3cccc(NC(=O)COc4ccccc4Cl)c3)cc(=O)n12	none (no result: Giardia FBPA inh)
OC[C@@H]1O[C@@H](O)[C@H](O)[C@H](O)[C@@H]1O	none (no result: Cruzain Triton, Cruzain noTriton)
COc1ccc2nc(-c3ccco3)c(-c3ccco3)nc2c1	Cruzain Triton 11µM, Cruzain noTriton 4µM, Giardia FBPA inh inconclusive
Cc1nn(C)c2c1c(-c1ccccc1)cc(=O)n2CC(=O)NC(C)c1ccccc1 (stereo not given)	none (no result: Giardia FBPA inh)
Cc1nc(S(=O)(=O)c2ccc(Cl)cc2)c(NCc2ccccc2)o1	Cruzain Triton inconclusive, Cruzain noTriton 32µM
O=C(O)c1cc2c(s1)-c1ccccc1OC2	Cruzain Triton inconclusive, Cruzain noTriton 25µM
COc1ccc2nc3cccc(OC)c3nc2c1	Giardia FBPA inh 1.4µM (no result: Cruzain Triton, Cruzain noTriton)
COc1cc(C(CCN2CCCC2)c2c(OC)cc(OC)c3c2OC(=O)CC3c2ccc(N(C)C)cc2)cc(OC)c1OC (stereo not given)	none (no result: Cruzain Triton, Cruzain noTriton)
CC(C)CO/N=C1/C[C@@H](O)[C@@H](O)[C@@H]2[C@@H]3C(=O)N(C4CCCCC4)C(=O)[C@H]3CC[C@H]12	none (no result: Cruzain Triton, Cruzain noTriton)
CC12CN3CC(C)(CN(C1)C3c1ccc3ccccc3c1O)C2=O (stereo not given)	Giardia FBPA inh 13µM
CN1CCc2cc(O)cc3c2C1Cc1ccc(O)c(O)c1-3 (stereo not given)	Giardia FBPA inh 14µM
O=C(CCN1C(=O)c2ccccc2Sc2ncccc21)Nc1ccc(F)cc1	none (no result: Giardia FBPA inh)
COc1ccc(CC(=O)NCCS(=O)(=O)N2CCN(c3ccccc3F)CC2)cc1OC	none (no result: Giardia FBPA inh)
O=C(COC(=O)CNC(=O)c1ccccc1F)Nc1ccc2c(c1)OCCO2	Cruzain Triton 8.9µM, Cruzain noTriton 3.2µM
COc1ccccc1C(=O)NCC(=O)OCC(=O)c1ccc2c(c1)-c1ccccc1C2	Cruzain Triton inconclusive, Cruzain noTriton 10µM
N#C/C(=C\c1ccc(-c2cccc(Cl)c2)o1)C(=O)Nc1cccc2cccnc12	Cruzain noTriton 3.2µM
NC(=O)[C@@H]1CCCN1	none
CCCCCOC(=O)CCN1C(=O)/C(=C2\SC(=S)N(CCC(=O)OCCCCC)C2=O)SC1=S	none (no result: Cruzain Triton, Cruzain noTriton)
COc1ccc(-n2c(SCc3ccccc3)nc3c([nH]c4ccccc43)c2=O)cc1	none (no result: Giardia FBPA inh)
Cc1ccc(C)n1-c1nnc(N2CCCC(C(=O)NCc3ccc(Cl)cc3)C2)s1 (stereo not given)	none (no result: Giardia FBPA inh)
CC1(C)C2([N+](=O)[O-])CN3CC1([N+](=O)[O-])CN(C2)C3c1ccccc1 (stereo not given)	Cruzain noTriton 20µM
COc1ccc(S(=O)(=O)N(CC(=O)Nc2ccccc2Br)Cc2ccccc2)cc1	none (no result: Giardia FBPA inh)
COc1ccc(/C=C/C(=O)NC(=S)Nc2cc3oc4ccccc4c3cc2OC)cc1	Cruzain noTriton 2.5µM
O=C(CNC(=O)c1ccccc1F)OCC(=O)N1CCCCC1	Cruzain Triton 16µM, Cruzain noTriton inconclusive
CCCc1nnc2n1N=C(c1ccc(-c3cc(Cl)ccc3Cl)o1)CS2	Cruzain noTriton 16µM
COc1ccc(NC(=O)c2cc3c(s2)-c2c(C)cccc2OC3)cc1Cl	none (no result: Giardia FBPA inh)
Cc1noc(Cn2c(=O)c3cc4c(cc3n(CC(=O)Nc3ccccc3F)c2=O)OCO4)n1	none (no result: Giardia FBPA inh)
O=C(/C=C/c1ccccc1)NC(=S)NNC(=O)Cc1cccs1	Cruzain noTriton inconclusive, Giardia FBPA inh inconclusive
O=C(CC1SC(=NCCc2ccccc2)N(/N=C/c2cccs2)C1=O)Nc1ccc(Cl)cc1 (stereo not given)	Cruzain noTriton 13µM
COc1cc2c(cc1NC(=O)/C=C/c1ccccc1)oc1ccccc12	Cruzain noTriton inconclusive
CCOc1ccc(C(=O)OCc2cc(=O)n3nc(C4CCCCC4)sc3n2)cc1	none (no result: Giardia FBPA inh)
COc1ccc(C(=O)NCC(=O)NCC(=O)OCC(=O)c2ccc(C)cc2)cc1	none (no result: Cruzain Triton, Cruzain noTriton)
Cc1c(NC(=O)CSc2ccc(Cl)cc2)cccc1-c1nc2cc(Cl)ccc2o1	Cruzain noTriton 25µM
COc1ccc(OC)c(NC(=O)CN(C)S(=O)(=O)c2ccc(C(=O)N3CCOCC3)s2)c1	none (no result: Giardia FBPA inh)
O=C(Cc1ccc(Cl)cc1)Nc1ccc2oc(-c3ccccc3F)nc2c1	Cruzain noTriton 7.9µM (no result: Giardia FBPA inh)
c1coc(-c2nc(-c3ccco3)c(-c3ccco3)nc2-c2ccco2)c1	Cruzain Triton 7.9µM, Cruzain noTriton inconclusive, Giardia FBPA inh inconclusive
Cc1cccc(CSc2nc3c(c(=O)[nH]2)C(c2cccc(O)c2)CC(=O)N3)c1 (stereo not given)	none (no result: Giardia FBPA inh)
COc1ccc(S(=O)(=O)Nc2cccc(-c3ccc(N4CCC(C)CC4)nn3)c2)c(OC)c1	none (no result: Giardia FBPA inh)
O=C(Nc1ccc2nc(SCC(=O)N3CCOCC3)sc2c1)c1ccc(F)cc1	none (no result: Giardia FBPA inh)
Nn1c(SCc2ccc([N+](=O)[O-])cc2)nc2ccccc2c1=O	none (no result: Cruzain Triton, Cruzain noTriton)
O=C(Cc1cccc2ccccc12)Nc1c(F)cccc1F	none (no result: Cruzain Triton, Cruzain noTriton)
Cc1ccc(SCC(=O)Nc2cccc(-c3nc4cc(Cl)ccc4o3)c2C)cc1	none (no result: Giardia FBPA inh)
COc1ccc(C)cc1-n1c(C)cc(C=O)c1C	none (no result: Cruzain Triton, Cruzain noTriton)
COc1cc2c(cc1NC(=O)C(C)OC(=O)/C=C/c1ccc(OC(F)F)cc1)oc1ccccc12 (stereo not given)	Cruzain noTriton 32µM
